The source made the active and inactive calls. How the source made its calls: active means hit-call score of the fitted dose curve at least 0.9, where 1 is the maximum; inconclusive means response in the unintended direction; inactive means score below 0.9.
Assay: Tanguay_ZF_120hpf_ActivityScore_legacy: (Legacy) Oregon State University Tanguay Lab 120 Hour Post-fertilization zebrafish Assay Score for Activity (AID 2283742);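 on AC50: static exposure from 6 hpf until 120 hpf at 28 °C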
Experimental: Tanguay_ZF_120hpf_legacy is a whole embryo, multiplexed endpoint assay using zebrafish larvae exposed for 120 hours post fertilization on a 96-well plate.Tanguay_ZF_120hpf_ActivityScore_legacy is one of one assay component(s) measured or calculated from the Tanguay_ZF_120hpf_legacy assay. It is designed to make measurements of developmental malformations and mortality as detected with brightfield microscopy and combines scoring from 18 other assay components measuring more specific morphologies.Data from the assay component Tanguay_ZF_120hpf_ActivityScore_legacy was analyzed into 1 assay endpoints. This assay endpoint, Tanguay_ZF_120hpf_ActivityScore_legacy, was analyzed in the positive analysis fitting direction relative to DMSO as the negative control and baseline of activity. Using a type of morphology reporter, gain-of-signal activity can be used to understand changes in developmentals as they relate to the whole embryo. To generalize the intended target to other relatable targets, this assay endpoint is annotated to the zebrafish development intended target family, where the subfamily is embryonic morphogenesis and mortality.
Zebrafish husbandry: Tropical 5D wild-type adult zebrafish were housed in at an approximate density of 1000 per 100 gallon tank at the Sinnhuber Aquatic Research Laboratory, Oregon State University, Corvallis, OR. Each tank was kept at standard laboratory conditions of 28C on a 14-h light/10-h dark photoperiod in fish water consisting of reverse osmosis water supplemented with a commercially available salt (Instant Ocean). Spawning funnels were placed into the tanks the night prior, and embryos were collected and staged. To increase bioavailability, the chorion was enzymatically removed using pronase (63.6mg/ml, >/= 3.5U/mg, Sigma-Aldrich: P5147) at 4 hours post fertilization (hpf) using a custom automated dechorionator.Chemical exposures: Six hpf dechorionated embryos were placed 1 embryo per well in a 96-well plate prefilled with 90 ul of EM using automated embryo placement systems (AEPS). Ten microliters of each row of dilution plate 2 was added to 2 exposure plates. The final DMSO concentration used was 0.64% (vol/vol). Thirty-two embryos were also exposed to 5uM trimethyltin chloride (positive control). Plates were sealed to prevent evaporation and foil covered to reduce light exposure and kept in a 28C incubator. Embryos were statically exposed until 120 hpf. At 24 hpf, embryos were assessed for photomotor response using a custom photomotor response analysis tool (PRAT) and for developmental toxicity endpoints (MO24: mortality at 24 hpf, DP: developmental progression, SM: spontaneous movement, and NC: notochord distortion). At 120 hpf, locomotor activity was measured using Viewpoint Zebralab and assessed for 18 endpoints. Zebrafish acquisition and analysis program (ZAAP), a custom program designed to inventory, acquire, and manage zebrafish data, was used to collect developmental endpoints as either present or absent (i.e., binary responses were recorded). If mortality occurred for an embryo (at either 24 or 120 hpf), the non-mortality endpoints were not measured.

| Compound | outcome | AC50 |
| --- | --- | --- |
| CC(C)CC(C)(O)C#CC(C)(O)CC(C)C (stereo not given) | inactive | – |
| CC(C)=CCCC(C)CCO (stereo not given) | inactive | – |
| COC(=O)CC(=O)OC | inactive | – |
| O=C(CCCCCCCCc1cccnc1)N1CCC(C=C(c2ccccc2)c2ccccc2)CC1 | inactive | – |
| O=c1n(CC2CO2)c(=O)n(CC2CO2)c(=O)n1CC1CO1 (stereo not given) | inactive | – |
| Cn1cnc([N+](=O)[O-])c1Sc1ncnc2nc[nH]c12 | inactive | – |
| CCOCCO | inactive | – |
| COC(=O)c1c(Cl)c(Cl)c(C(=O)OC)c(Cl)c1Cl | inactive | – |
| COc1ccc(-n2nc(C(F)F)cc2-c2ccc(S(C)=O)cc2)cc1 (stereo not given) | – | 151 µM (active) |
| CCCCC(CC)COC(=O)c1ccc(C(=O)OCC(CC)CCCC)cc1 (stereo not given) | inactive | – |
| Cc1ccc(O)cc1 | inactive | – |
| Fc1ccccc1[C@@H](F)COC1CCC(Nc2ncnc3[nH]ncc23)CC1 (stereo not given in full) | inactive | – |
| CCOC(=O)COc1ccc2c(c1)CC(NCC(O)c1cccc(Cl)c1)CC2 (stereo not given) | – | 30 µM (active) |
| Oc1ccc2c(c1)-c1ccccc1C2 | – | 46.6 µM (active) |
| CC(C)CCCCCCOC(=O)c1ccc(C(=O)OCCCCCCC(C)C)c(C(=O)OCCCCCCC(C)C)c1 | inactive | – |
| CC(C)CCCCCCCOC(=O)CCCCC(=O)OCCCCCCCC(C)C | inactive | – |
| On1ccccc1=S | inactive | – |
| Cc1ccc(C)c(O)c1 | inactive | – |
| CCOC(=O)CC(CC(=O)OCC)(OC(C)=O)C(=O)OCC | inactive | – |
| CCc1cc(SCc2sc(-c3ccc(C(F)(F)F)cc3)nc2CN2CCN(c3ccc(OC)cc3)CC2)ccc1OCC(=O)O | – | 61.5 µM (active) |

| Compound | outcome | AC50 |
| --- | --- | --- |
| O=C1CCC(N2C(=O)c3ccccc3C2=O)C(=O)N1 (stereo not given) | inactive | – |
| Cc1ccc(S(=O)(=O)O)cc1C | inactive | – |
| Nc1cccc(N)c1 | inactive | – |
| CC(O)CN(CCN(CC(C)O)CC(C)O)CC(C)O (stereo not given) | inactive | – |
| CCCCC(CC)COC(=O)CCCCCCCCC(=O)OCC(CC)CCCC (stereo not given) | inactive | – |
| CCN(C(=O)c1cc(C)cc(OC[C@H](C)Nc2ccncc2)c1)C(C)C | inactive | – |
| CC(C)=CCC/C(C)=C/CO | inactive | – |
| COc1ccc2sc(C(=O)Nc3nnn[nH]3)c(OC(C)C)c2c1 | inactive | – |
| CCOc1cccc(-n2cc(C(=O)N3CCN(c4cc(C(=O)O)c5ccccc5c4)CC3)nc2-c2ccc(C)cc2)c1 | inactive | – |
| CCCCCCCCCCCCc1ccccc1 | inactive | – |
| CC1(C)C(=O)N(Br)C(=O)N1Br | inactive | – |
| CCCC(=O)OCC | inactive | – |
| CCCCCCc1ccc(O)cc1O | – | 43.8 µM (active) |
| C=CCCCCCCCCC(=O)O | inactive | – |
| O=C1OC(=O)C2C3C=CC(C3)C12 (stereo not given) | inactive | – |
| O=P(OC(CCl)CCl)(OC(CCl)CCl)OC(CCl)CCl | – | 38.3 µM (active) |
| CC(C)(O)c1coc(S(=O)(=O)NC(=O)Nc2c3c(cc4c2CCC4)CCC3)c1 | inactive | – |
| O=C1CCCCCN1 | inactive | – |
| Nc1nc2ncc(CNc3ccc(C(=O)N[C@@H](CCC(=O)O)C(=O)O)cc3)nc2c(=O)[nH]1 | inactive | – |
| COCCOCCOCCOC | inactive | – |

— PubChem BioAssay (EPA / NIEHS)
